According to PubChem BioAssay (NCI):
The panel holds about 79,000 compounds, 15% with a hit somewhere; the sample as a whole holds those more often. Calls of active or inactive are those of the source. No stated cut-off is given here; in the data, active means growth inhibition above about 70%; inactive means the rest.

Tests used:
[1] = NCI Yeast Anticancer Drug Screen. Data for the rad50 strain (AID 155);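 further: 0% = growth of vehicle-only cultures of the same strain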; conditions: S. cerevisiae rad50 strain growth inhibition; at 50.0 µM; hits give high values
Method in brief: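 A DNA repair-deficient yeast mutant serves as the test organism; compound-induced growth inhibition is calculated against vehicle-treated cells.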

[2] = NCI Yeast Anticancer Drug Screen. Data for the mec2-1 strain (AID 157); conditions: S. cerevisiae mec2-1 strain, at 50.0 µM, hits give high values
Method in brief: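 Compounds were applied to mec2-1 yeast cells. Their growth was then compared with that of vehicle-treated cultures to give growth inhibition.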

[3] = NCI Yeast Anticancer Drug Screen. Data for the sgs1 mgt1 strain (AID 161);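 further: 0% = growth of cultures given vehicle only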; conditions: S. cerevisiae sgs1 mgt1 strain, at 50.0 µM, hits give high values
Method in brief: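 Growth of a repair-deficient yeast mutant was monitored after compound treatment and expressed as inhibition relative to vehicle-treated cultures.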

[4] = NCI Yeast Anticancer Drug Screen. Data for the cln2 rad14 strain (AID 165);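 further: 0% = growth equal to vehicle treated cultures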; conditions: S. cerevisiae cln2 rad14 strain, at 50.0 µM, hits give high values
Method in brief: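 Strain: cln2 rad14 yeast, altered in cell cycle control and DNA damage repair. Read-out: growth inhibition vs vehicle.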

[5] = NCI Yeast Anticancer Drug Screen. Data for the bub3 strain (AID 167); conditions: S. cerevisiae bub3 mutant strain, at 50.0 µM, hits give high values
Method in brief: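 Inhibition values come from growth of compound-treated mutant yeast normalised to vehicle-treated controls.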

[6] = NCI Yeast Anticancer Drug Screen. Data for the mlh1 rad18 strain (AID 175); conditions: S. cerevisiae mlh1 rad18 strain growth inhibition; at 50.0 µM; hits give high values
Method in brief: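 A repair-deficient yeast strain is exposed to test compound, and growth is scored relative to vehicle-treated controls.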

Measured: growth inhibition

CC(C)CNCCCC(C)Nc1ccnc2cc(Cl)ccc12 (configuration not stated)
inactive: [1] 11.3% | [2] -1.45% | [3] -2.25% | [4] -2.95% | [5] -15% | [6] -9.65%

O=C(NCCc1ccccc1)c1ccc(Cl)cc1
inactive: [1] 6.25% | [2] 9.8% | [3] 9.9% | [4] 10.8% | [5] 26% | [6] 1.5%

CC1=C(C#[N+][O-])C(C)(C)CCC1
inactive: [1] 1.05% | [2] 5.1% | [3] -2.9% | [4] 10.1% | [5] -23.9% | [6] -16.2%

NCCC(=O)NCCSSCCNC(=O)CCN
inactive: [1] -8.45% | [2] 11% | [3] 6.25% | [4] -16.8% | [5] 6.8% | [6] 15.1%

CCOC(=O)c1sc(Nc2cc(Cl)ccc2Cl)nc1C
inactive: [1] -6.2% | [2] -19.6% | [3] -9.2% | [4] -2% | [5] -8.3% | [6] -15.1%

O=C(N/N=C\c1ccccn1)Nc1ccc(N=Nc2ccccc2)cc1
inactive: [1] 6.55% | [2] -9.85% | [3] -1.65% | [4] -3.9% | [5] 5.75% | [6] 4.9%

CCOc1c(Cc2ccccc2)c(=O)n2c3ccccc3n(CC)c2c1C#N
inactive: [1] -4.75% | [2] -6.05% | [3] 0.25% | [4] -11.8% | [5] -29.9% | [6] -10.8%

O=[N+]([O-])/C(C(Cl)=C(Cl)Cl)=C(/Cl)Sc1ccccc1
active: [1] 91.8% | [2] 92.1% | [3] 85.7% | [4] 89.8% | [5] 89.1% | [6] 91.4%

CC1CCC2(OC1)OC1CC3C4CCC5CC(O)CCC5(C)C4C(=O)C(O)C3(C)C1C2C (configuration not stated)
inactive: [1] 39.5% | [2] 17.9% | [3] 49% | [4] 16.7% | [5] 14.5% | [6] 41%

COc1ccc(/C=N/n2cnc3c(c2=O)SC(=C(C#N)C#N)N3c2ccccc2)cc1
inactive: [1] -5.4% | [2] -35.5% | [3] -15.6% | [4] -16.1% | [5] -19.5% | [6] -41%

COc1c2occc2c(CC(O)C(C)(C)O)c2ccc(=O)oc12 (configuration not stated)
inactive: [1] 13.4% | [2] -20.7% | [3] 14.8% | [4] -6.75% | [5] -3.75% | [6] -13.2%

COc1ccc(Cl)cc1NC(C)=O
inactive: [1] 5.1% | [2] 8.1% | [3] 5.2% | [4] 7.25% | [5] 3.7% | [6] -7.65%

CC(=O)OCCOCNC(=S)N/N=C/c1ccccn1
inactive: [1] 24.2% | [2] 26% | [3] -8.35% | [4] 6.7% | [5] 12.6% | [6] 45.6%

COC(=O)C(=NNc1ccccc1[N+](=O)[O-])C(=O)OC
inactive: [1] 15.9% | [2] 5% | [3] 23.1% | [4] 33.8% | [5] 19.8% | [6] -2.6%

[O-][N+]1=CCCC1
inactive: [1] 4.4% | [2] -13.9% | [3] -0.65% | [4] -5.5% | [5] -0.2% | [6] -16.4%

CCOC(=O)c1ccc(-n2nc(C)cc(Cl)c2=O)cc1
inactive: [1] 1.3% | [2] -11.2% | [3] 10.8% | [4] -43% | [5] 20.4% | [6] -4.8%

COC(NC(N)=O)C(=O)O (configuration not stated)
inactive: [1] 6.9% | [2] 12.3% | [3] -1.25% | [4] -0.9% | [5] 11.9% | [6] 13.7%

O=C1c2ccccc2C(=O)N1OCCCCON1C(=O)c2ccccc2C1=O
inactive: [1] 10.8% | [2] -0.2% | [3] -19.9% | [4] 15.1% | [5] 1% | [6] -2.4%

COc1cc2c(c(O)c1OC)C(=O)[C@@H]1CCC(=O)N1C2c1ccccc1 (some centres not stated)
inactive: [1] 19.1% | [2] 2.7% | [3] 19.4% | [4] 13.1% | [5] 11.3% | [6] -18.4%

O=C1c2ccccc2C(=CC=C2c3ccccc3Sc3ccccc32)c2ccccc21
inactive: [1] 11.9% | [2] 25.9% | [3] -35% | [4] 9.55% | [5] 24.2% | [6] -5.75%

COc1ccc(/C=C2\C(=O)N(C(=O)c3ccc(NC(C)=O)cc3)N=C2C)cc1
inactive: [1] -27.6% | [2] -36.2% | [3] -39.2% | [4] -0.3% | [5] -20.9% | [6] -41.2%

O=C(COc1ccc(Cl)c(Cl)c1)NCc1cccc(NC(=O)CBr)c1
active: [1] 99.2% | [2] 99.5% | [4] 99.5% | [5] 99.2% | [6] 99.2%
inactive: [3] 45.2%

CCOC(=O)C1CC(=O)C=C2CCCCC21 (configuration not stated)
inactive: [1] -4.05% | [2] -27.7% | [3] -7.55% | [4] 5.35% | [5] -30.1% | [6] 13.4%

Cc1cc(OC(N)=S)cc(C)c1Cl
inactive: [1] 20.6% | [2] 4.2% | [3] 7.6% | [4] -6.25% | [5] 3.4% | [6] -2.1%

COc1ccc(C[n+]2ccccc2C#N)cc1OC
inactive: [1] 4.7% | [2] -13.8% | [3] -10.4% | [4] -15.8% | [5] 4.25% | [6] 3.2%

OC(CC1CCCCN1)c1cc2c(Cl)cc(Cl)cc2c2cc(C(F)(F)F)ccc12 (configuration not stated)
inactive: [1] 68% | [2] 50.6% | [3] 42.5% | [4] 30.1% | [6] 52%
active: [5] 98.8%

CNC(=O)c1ccc(/C=C/c2c[nH]c3ccccc23)[n+](C)c1
inactive: [1] -24.9% | [2] -7.9% | [3] -9.05% | [4] -11.2% | [5] -2.65% | [6] -13.3%

C/C(=N\NC(N)=O)C1CCCc2ccccc21 (configuration not stated)
inactive: [1] 2.45% | [2] -15.3% | [3] -9.8% | [4] -6.55% | [5] -10.3% | [6] 10.2%

CCCCCCCCSCCCC(=O)O
inactive: [1] -16.9% | [2] -22.8% | [3] -10.8% | [4] -11.3% | [5] -27.7% | [6] -29.2%

NC(=O)c1nnsc1NC=O
inactive: [1] 15.2% | [2] 7.95% | [3] -40.7% | [4] -0.2% | [5] -26.1% | [6] -29.8%

Fc1ccc(-c2cc(-c3ccc(F)cc3)cc(-c3ccc(F)cc3)c2)cc1
inactive: [1] -0.4% | [2] 11.5% | [3] 13.2% | [4] 14.2% | [5] -8.15% | [6] 10.4%

CC(=N\N)/C(C)=N/N=C(C)/C(C)=N/N=C(C)/C(C)=N/N=C(C)/C(C)=N/N
inactive: [1] 11.7% | [2] -7.8% | [3] 4.9% | [4] 13.7% | [5] -8.35% | [6] -14.4%

CC1=C(C)CC2C(=O)C=CC(=O)C2C1 (configuration not stated)
inactive: [1] 8.9% | [2] 1.4% | [3] -10.7% | [4] 4.65% | [5] 2.25% | [6] -6.9%

O=C(N/C(=C\c1ccccc1)C1Nc2ccccc2C(=O)O1)c1ccccc1 (configuration not stated)
inactive: [1] -6.8% | [2] 2.95% | [3] -19.6% | [4] -17.2% | [5] -8.95% | [6] -24.7%

c1ccc(-c2c3ccccc3c(-c3ccccc3)c3ccccc23)cc1
inactive: [1] 6.2% | [2] 5.95% | [3] 6.7% | [4] -3.75% | [5] 2.4% | [6] 19.7%

NC(=O)N1CCc2ccccc2C1c1ccccc1 (configuration not stated)
inactive: [1] -2.95% | [2] -12.7% | [3] -7.55% | [4] -14.4% | [5] 9.25% | [6] -21.4%

C1C[OH+]CCNCC[OH+]CC[OH+]CCN1.[Cl-].[Pt+4]
inactive: [1] -14.5% | [2] -29.2% | [3] 1.55% | [4] -9.05% | [5] 3.5% | [6] -16.2%

CC(C)Cc1ccc(C(C)CC2=CCC(CN(C)C)C2=O)cc1 (configuration not stated)
active: [1] 79.2% | [2] 91.5% | [3] 90.2% | [4] 84.4% | [5] 88.7% | [6] 89.3%

CCCCOCCC1CCNCC1
inactive: [1] -46% | [2] -44.1% | [3] -51.5% | [4] 10.8% | [5] -48% | [6] -24%

O=C(OCc1ccccc1C1CSCSC1)c1cc(C(=O)OCc2ccccc2C2CSCSC2)c(C(=O)OCc2ccccc2C2CSCSC2)cc1C(=O)OCc1ccccc1C1CSCSC1
inactive: [1] 5.3% | [2] -17.7% | [3] -10.6% | [4] 1.65% | [5] 6.1% | [6] -8.8%

CCCCOC(=O)COc1ccc2c(C)c(CCN(CC)CC)c(=O)oc2c1
inactive: [1] -13.1% | [2] -34.1% | [3] 1.25% | [4] -7.55% | [5] -21.8% | [6] -2.5%

CCn1c(=O)ccc2ccc(N(CCO)CCO)nc21
inactive: [1] -19.9% | [2] 8.3% | [3] -0.15% | [4] -3.6% | [5] -9% | [6] 10.1%
